Data on 42 molecules can be found in PubChem BioAssay AID1259423 (Fisher Drug Discovery Resource Center, 2018).

This experiment has as its system Aedes aegypti neuropeptide Y-like receptor 7 (NPYLR7). The experiment in a line: agonists of mosquito NPYLR7 receptor, primary screen, cell-based, Aedes aegypti, calcium fluorescence, mosquito biting behavior (AID 1259423).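 Further: 0% = vehicle and 100% = reference agonist at the receptor.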 To be noted: HEK293T NPYLR7/Galpha15, GCaMP6s calcium fluorescence, at 10 µM, stronger effect = higher value.
The mark [1] stands for this setting: measured here: Max-Min RFU normalised activation.

“And” between values parts separate entries of the source, which are not always exact repeats. Equal entries are not always repeated. Among all 270,000 compounds or so, about 410 (0.15%) were called active. No stated cut-off is given here; in the data, active means activation above about 40%; inactive means the rest, inconclusive results apart. For the sample, actives were picked, then their nearest neighbours and some compounds at random.

Turning to `COc1ccc(CCN2CCC(CN(C)C(=O)c3ccoc3)CC2)cc1`, the activation is 13.3% (inactive). Also, the activation under setting [1] is 6.16%.

Take `CCN(CC)c1ccc2cc(-c3nnc(Nc4ccccc4F)s3)c(=O)oc2c1`: the activation was -10.4% (inactive). For the same molecule, under setting [1], the activation is -12.8%.

Take `CCC(=O)Nc1cccc(OCC(=O)N2CCCC2c2nonc2C)c1` (centres undefined): the activation is -16.1% (inactive). The activation under setting [1] was -16.7%.

Take `CCCCCCC(=O)Nc1c(-c2ccc(OC)c(OC)c2)nc2cc(C)ccn12`: the activation was -2.82% (inactive). Further, the activation under setting [1] amounted to 4.02%.

Regarding `Clc1ccc(-c2noc3c2CN(CCn2cc(Cl)cn2)CC3)cc1`, the activation was 74.9% (active). The activation under setting [1] amounted to 54.3%.

With `COc1cccc(OC)c1-c1cnnc(NCCN2CCCc3ccccc32)n1`, the activation was 19.3% (inactive). In addition, under setting [1], the activation was 11.8%.

Consider `COc1ccc(OCC(O)CN(Cc2cccn2C)CC2CCCO2)cc1` (centres undefined), for which the activation is 18.8% (inactive). Besides, the activation under setting [1] is 19.6%.

As for `Fc1ccc(-c2cnc(NCCc3ccccn3)cn2)cc1Cl`, the activation was -2.76% (inactive). In addition, the activation under setting [1] was -5.38%.

Regarding `O=C(NC1Cc2ccccc2C1)c1ccc(-c2cc(-c3cccc(C(F)(F)F)c3)n[nH]2)cc1`, the activation was 25.1% (inactive). In addition, the activation under setting [1] turned out to be 16.8%.

`Cc1c(CN2CCn3cncc3C2)c(=O)n(-c2ccccc2)n1C`: the activation was 20.8% (inactive). Also, the activation under setting [1] came to 15.6%.

On to `CN(c1ccccc1)c1nnc(C(O)c2cc(F)c(F)c(F)c2)s1` (centres undefined), for which the activation is 0.561% (inactive). Under setting [1], the activation was -0.28%.

Take `O=C(Nc1ccc(N2CCC(Cc3ccccc3)CC2)c(C(=O)NCc2ccc(F)cc2)c1)c1cccc([N+](=O)[O-])c1`: the activation was -3.24% (inactive). In addition, the activation under setting [1] was 7.02%.

Regarding `Nc1ccc2c3c(cccc13)C(=O)NC2=O`, the activation was 147% (active). In addition, the activation under setting [1] stood at 136%.

On to `COc1ccc(C2SCCN2C(=O)c2cc3cc(Br)ccc3oc2=O)cc1` (centres undefined), for which the activation is 1.99% (inactive). In addition, under setting [1], the activation was -4.59%.

Turning to `C=C(C)Cn1c(C2CC(=O)N(c3ccccc3CC)C2)nc2ccccc21` (centres undefined), the activation is -1.84% (inactive). Further, the activation under setting [1] was 23.5%.

For the molecule `CCOc1ccc(N2CC(NC(=O)Nc3ncccc3C)CC2=O)cc1` (centres undefined), the activation was 2.56% (inactive). Besides, the activation under setting [1] was -0.89%.

On to `CC(C)(Oc1ccc(Cl)cc1)C(=O)Nn1cnc2c(cnn2-c2ccccc2)c1=O`, for which the activation is 2.94% (inactive). Also, the activation under setting [1] was -1.1%.

As to `Fc1ccccc1-c1noc2c1CN(Cc1cccn1-c1ncccn1)CC2`, the activation was 8.24% (inactive). The activation under setting [1] amounted to 5.36%.

With `CC(C(=O)O)N1C(=O)/C(=C/c2ccccn2)SC1=S` (centres undefined), the activation is -2.67% (inactive). Also, the activation under setting [1] is -6.6%.

As for `CCOC(=O)Cc1csc(=Nc2ccc(OC)cc2)n1CCO`, the activation is -15.9% (inactive). Moreover, under setting [1], the activation was -20.5%.

`COCCN(Cc1cc(NC(=O)c2cccc(F)c2)ccc1N(C)C)C(=O)NC(C)(C)C`: the activation was -2.37% (inactive). Further, under setting [1], the activation came to -0.561%.

Turning to `CCOc1cc(/C=C(\C#N)c2nc3ncc(Br)cc3[nH]2)ccc1O`, the activation is 90.2% (active). For the same molecule, the activation under setting [1] was determined as 69.1%.

In the case of `CCc1cc(=O)[nH]c(-n2nc(C)cc2NC(=O)C2c3ccccc3Oc3ccccc32)n1`, the activation is 10.2% (inactive). Also, the activation under setting [1] was 5.92%.

For the molecule `COc1ccccc1-c1cc(C(=O)N2CCCC2)n2nc(C(C)(C)C)cc2n1`, the activation is 3.24% (inactive). The activation under setting [1] was 10.6%.

Take `CNC(=O)NC(=O)C(C)Sc1nnc(-c2ccco2)n1CCC(N)=O` (centres undefined): the activation was 1.74% (inactive). The activation under setting [1] turned out to be 5.62%.

Take `Cc1c(F)cccc1C(=O)N1CCOC(c2ccccc2)C1` (centres undefined): the activation is 0.877% (inactive). Further, the activation under setting [1] is -1.3%.

Consider `Cc1ccc(C2(c3noc(CN(C)Cc4ccc5ccccc5n4)n3)CCCC2)cc1`, for which the activation is 32.2% (inactive) and 4.89% (inactive). Besides, under setting [1], the activation is 24.1% and 13.2%.

With `COc1cc(C(=O)N2CCOC(c3ccccc3)C2)cc(OC)c1C` (centres undefined), the activation is 77.6% (active). In addition, under setting [1], the activation is 58.9%.

As for `COc1ccc(Cl)c2sc(N(CCN(C)C)C(=O)c3cc(C)n(C)n3)nc12`, the activation is 1.87% (inactive). Besides, the activation under setting [1] was 0.849%.

Regarding `CCn1c(N2CCN(Cc3cccc4ccccc34)CC2)nc2c1c(=O)[nH]c(=O)n2C`, the activation was 1.95% (inactive). For the same molecule, the activation under setting [1] is 4.2%.

On to `Cc1ccc(CN(CCN2CCOCC2)CC(O)c2ccccc2)s1` (centres undefined), for which the activation is 1.67% (inactive). The activation under setting [1] is 15.8%.

Regarding `O=C(Nc1nc2c(s1)CCC2)c1cnn(Cc2ccccc2)c1`, the activation is -0.747% (inactive). Besides, the activation under setting [1] stood at -2.1%.

Turning to `CCCCCCCC(=O)Nc1c(-c2ccc(Cl)cc2)nc2cc(C)ccn12`, the activation is -5.12% (inactive). Further, the activation under setting [1] is 1.14%.

Turning to `c1ccc2c(-c3noc4c3CN(CC3CCCO3)CC4)cccc2c1` (centres undefined), the activation is 14.2% (inactive). For the same molecule, under setting [1], the activation was 6.24%.

In the case of `O=c1[nH]c(Cn2nnc3ccccc3c2=O)nc2ccccc12`, the activation was -3.31% (inactive). The activation under setting [1] was -3.64%.

With `CCN(CC)C(=O)C1(C)CCN1C(=O)Cc1ccc(-c2ccccc2)cc1` (centres undefined), the activation was 4.71% (inactive). Moreover, under setting [1], the activation is 3.32%.

Take `O=C1CCCCCCCCCOCCCCCO1`: the activation was 1.79% (inactive). Also, the activation under setting [1] came to 0.962%.

On to `CC(c1cccs1)N(C)C(=O)c1n[nH]c(C2CC2)c1Br` (centres undefined), for which the activation is -2.08% (inactive). Also, under setting [1], the activation turned out to be 0.622%.

For `CC(=O)c1ccc(C(=O)Nc2sc3c(c2-c2nc4ccccc4s2)CCN(C)C3)cc1`, the activation was 12.4% (inactive). The activation under setting [1] worked out at 11.3%.

As to `Cc1cnccc1N1CCCN(C(=O)[C@H](N)CC(C)C)CC1`, the activation is 8.21% (inactive). In addition, the activation under setting [1] amounted to 7.83%.

Take `Cc1ccn(-c2ccc(NC3CC4CCC3O4)nn2)n1` (centres undefined): the activation is 7.09% (inactive). In addition, under setting [1], the activation was 3.85%.

As for `Clc1cccc2ccc(CN3CCn4cncc4C3)nc12`, the activation is 133% (active). Moreover, under setting [1], the activation was found to be 113%.
